In ChEMBL document CHEMBL4888484, “Replenishing the malaria drug discovery pipeline: Screening and hit evaluation of the MMV Hit Generation Library 1 (HGL1) against asexual blood stage Plasmodium falciparum ,using a nano luciferase reporter read-out” (2022):
The campaign covered roughly 150,000 compounds. About 540 (0.36%) showed an effect of 50% or more. This excerpt belongs to a sample that is enriched for strong results.

What follows are compounds tested on Plasmodium falciparum (assay: Primary screen in NF54 nanoGlo assay, in single point, at 2uM, 72h; a lower Z score goes with more inhibition). Details: timepoint 72 hour.
Type: functional, Erythrocyte

SMILES	% Inhibition [%]	Z score
O=C(CN1C(=O)c2ccccc2C1=O)N1CC(=O)N2CCc3ccccc3[C@@H]2C1	65	-8.85
O=C(NCCN1CCCC1)c1ccc(-c2c(-c3ccc(F)cc3)ncn2C2CCCC2)o1	5	-0.8
Clc1cccc(CNCCCNc2ccncc2)c1Cl	67	-8.81
COc1ccc(NC(=O)C2(N(Cc3nc(-c4ccccc4)cs3)C(=O)Cn3nnc4ccccc43)CCCCC2)cc1	55	-6.2
CN1C(=O)c2ccccc2O[C@H]2CN(Cc3cc(-c4ccccc4)no3)C[C@H]21	4	-0.65
NC(=O)N1CCCC(C(=O)N2CCCC2c2ccc(F)c(F)c2)C1 (stereo unspecified)	0	0.02
Cc1ccc(C(=O)Nc2cc3c4c(c2)C2CCCC2CN4CC2CCCC32)cc1 (stereo unspecified)	57	-4.94
Cc1ccc(N2CCCC2=O)cc1NC(=O)N1CCC(c2n[nH]cc2C)CC1	-8	1.78
c1cc(CN2CCC[C@H](CN3CCCC3)C2)co1	-3	0.59
NC(=O)C1CCN(C(=O)Cc2ccc(-c3ccccc3)cc2)CC1	-4	0.36
CCC1([C@@](O)(C#CCN2CCCCCC2)c2ccccc2)CCCC1	-16	1.41
O=C(CN1C(=O)CCC1=O)N1CCN(S(=O)(=O)c2ccc(Br)cc2)CC1	-14	1.24
O=C(NC1CCCC1)[C@@H](c1ccccc1)N1CCS(=O)(=O)CC1	7	-0.84
CC1(C)NC(=O)N(CC(=O)N2CCC[C@H]2c2ccc3c(c2)OCCCO3)C1=O	-13	1.7
Cc1cnccc1NCCNCc1ccnc(C(C)C)n1	-15	1.39
Cc1cccc([C@@H](NC(=O)Nc2ncco2)C(F)(F)F)c1	54	1.59
CN(CC(=O)NCc1ccco1)c1nnc(N2CCCC2=O)s1	73	-0.5
Cc1ccc(C(=O)C[n+]2cc(-c3ccc(-c4ccccc4)cc3)n(C)c2N)cc1	42	-0.38
Cc1nc(Nc2ccc3c(c2)OCCO3)cc(-c2ccccc2)n1	5	-0.89
COc1ccccc1NC(=O)C1C(=O)NC23CCCCC2C1c1ccccc1O3 (stereo unspecified)	-8	1.04

SMILES	% Inhibition [%]	Z score
CC(C)Cc1ccc(CN2CCN([C@H]3CCNC3)CC2)s1	-6	0.81
CCc1ccc(-c2cc3n(n2)C[C@@](C)(C(=O)NC2CCCCCC2)N(c2ccc(F)cc2)C3=O)cc1	0	0.02
NC1CC(c2cc(N3CCCCCCCC3)ncn2)C1 (stereo unspecified)	-23	2.99
O=C(Cc1ccc(N(Cc2cccc(F)c2)C(=O)C2CCCC2)cc1)NCCN1CCCCC1	59	-9.89
COCCN1CC[C@H](CN(C)c2ccncn2)C1	1	-0.2
O=C1C2C3C=CC(C3=C3CCCCC3)C2C(=O)N1c1cccc(Cl)c1 (stereo unspecified)	51	-1.24
COc1ccc(-c2nn(-c3ccccc3C)cc2CN(C)Cc2nccn2C)cc1F	-8	1.05
CCC1=Nc2ccccc2N=C(NC(=O)CN2CCN(C)CC2)[C@H]1c1ccccc1	-6	0.93
C[C@@H](CNc1cnc2ccccc2n1)N1CCOCC1	20	-2.58
O=C(Cn1cc2c(n1)CCCCCC2)NCCc1ccc(Cl)cc1	6	-0.96
COc1ccc(N2CCN(Cc3ccc(-c4ccccc4)cc3)CC2)cc1	5	-1
CC[n+]1ccc(-c2ncc(-c3ccc(C(C)(C)C)cc3)o2)cc1	66	-12.84
CC(C)c1nccn1CCC(=O)N1CC[C@H](N)C1	6	-0.94
CCC(C)(CC)[C@@](O)(C#CC[N+]1(Cc2ccccc2)CCCCC1)c1ccccc1	38	-1.99
OCc1ccnc(-c2cc(O)cc(CC[C@H]3CCCCN3)c2)c1	-3	0.48
C[C@H](Nc1nc(N2CCCCC2)nc2ccccc12)c1ccccc1	40	-5.78
CN1CCN(c2cc(N3CCN(C(=O)Cc4ccccc4)CC3)ncn2)CC1	-10	0.91
CCN(Cc1csc(C)n1)C[C@H]1CCCCO1	2	-0.27
CC1CC(C)CN(C(=O)c2ccc3c(=O)n4c(nc3c2)CCCC4)C1 (stereo unspecified)	-3	0.52
O=C(NCC1(c2ccccc2Cl)CCOCC1)N1CCOCC1	-4	0.54

SMILES	% Inhibition [%]	Z score
Cc1cc(C)cc(-c2cc3nc(C)cc(N4CCC(C(=O)NCc5cccc(F)c5)CC4)n3n2)c1	75	-14.36
Cn1nccc1CNC(CO)CC(O)C(C)(C)C (stereo unspecified)	-3	0.38
C[C@H](Nc1nc(N(C)C)nc2ccccc12)c1ccccc1	-5	0.67
Cc1cccc(NCc2ccc(N3N=C(c4ccccc4)C[C@H]3c3ccccc3)cc2)c1	-1	0.11
CCC(CC)n1nc(C(=O)NCC23CCCN2CCC3)cc1C	-15	2.13
CC1(C)C[C@@H](NC(=O)[C@H]2CC[C@H](Cn3cnc4ccccc4c3=O)CC2)CCO1	-6	0.79
CC1(N2CCOCC2)CCN(c2ncc(C(F)(F)F)s2)CC1	-5	0.84
O=S(=O)(Nc1cccc2cccnc12)c1cccs1	55	-5.93
O=C(CN1CCN(CC(=O)c2ccccc2)CC1)c1ccccc1	0	-0.02
Cc1ccc([C@H]2C(=O)N(C3CCC(C)CC3)CC(=O)N2C2CCCCCCC2)cc1 (stereo partly specified)	-6	0.82
Cc1ccc(S(=O)(=O)n2cc(C)[nH]c2=O)cc1	-23	2.15
O=C(CCc1cccc(Cl)c1)N1CC[C@H](N2CCc3ccccc3C2)C1	-5	0.72
CC(C)(C)OC(=O)CCc1cccnc1C(=O)O	-18	1.85
Cc1ccc(NC(=O)Cc2nnc(-c3cnccn3)o2)c(Cl)c1	-12	1.25
Cn1cc(S(=O)(=O)NCc2cc(C3CC3)ncn2)cn1	16	-2.16
Cc1ccc(C(=O)Nc2cccc(N3CCCCCC3)c2)c(=O)[nH]1	-12	1.57
Cc1cnccc1NCCNC1CCN(c2ccc3c(c2)CCC3)CC1	85	-13.14
CC(C)Cn1c(CC2(CC(=O)NC3CCOCC3)CCCC2)nc2cccnc21	-12	1.81
